# KLF5 inhibitor – KLF5 expression inhibitors, primary screen, DLD-1 cells, luminescence; DLD-1 KLF5 promoter-luciferase reporter; inhibition, % at 5 µM; 290,000 compounds, 0.23% hits;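 active = inhibition above a per-plate limit of that plate's mean compound inhibition plus 3 SD, cut at about 60% in these data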;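 note: higher means less KLF5 promoter-driven luciferase light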
# APP 5UTR inh – inhibitors of APP translation via 5'UTR reporter, primary screen, APP 5'UTR luciferase, SH-SY5Y cells; SH-SY5Y APP 5'UTR-luciferase reporter, luminescence; inhibition, % at 2 µM; 190,000 compounds, 0.82% hits; AID 1285, 2008;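 active = inhibition above a set limit, derived from the sample mean plus 3 SD, cut at about 45% in these data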
# IEC-6 cytotox – cytotoxicity in IEC-6 intestinal epithelial cells, primary screen, cytotoxicity control for KLF5 inhibitor project, cell-based, luminescence; IEC-6 cytotoxicity, luminescence viability; inhibition, % at 5 µM; 290,000 compounds, 0.78% hits; in the data active = inhibition above about 22%
# aSyn UTR inh – MLPCN primary screen, SNCA 5' untranslated region. inhibition, % (tested at 7.5 µM). alpha-synuclein 5'UTR reporter, inhibitor activity. 300,000 compounds, 0.82% hits; in the data active = inhibition above about 60%;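 note: H4 neuroglioblastoma cells stably carrying SNCA 5'UTR luciferase fusion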
# Ba/F3 V617F tox – reduced viability of JAK2V617F-dependent Ba/F3 cells, primary screen, JAK2V617F inhibitor project, cell-based, Ba/F3 EpoR-JAK2V617F, luminescence. AID 1446, 2008. ATP luminescence. 220,000 compounds, 1.1% hits. inhibition, % at 5.6 µM;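 active = inhibition above the campaign mean plus 3 SD over all tested compounds, cut at about 24% in these data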;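 note: cytokine-independent growth of Ba/F3 cells driven by EpoR plus mutant JAK2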
# BaF3 tox – parental Ba/F3 cell viability inhibition, counter-screen for JAK2V617F inhibitor project, murine pro-B, CellTiter-Glo luminescence; inhibition, % at 5.6 µM; 220,000 compounds, 1.1% hits; CellTiter-Glo ATP luminescence; AID 1486, 2009;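 active = inhibition above a per-campaign cutoff, the mean inhibition of all tested compounds plus 3 SD, cut at about 27% in these data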
# Hits are given with their value; 0 = inactive; - = no result shown. In the library only some 2.2% were active in any assay of this set; here they are far more common.
SMILES,KLF5 inhibitor,APP 5UTR inh,IEC-6 cytotox,aSyn UTR inh,Ba/F3 V617F tox,BaF3 tox
COC(=O)CCC(=O)Nc1sc(C)c(C)c1C(N)=O,0,0,0,0,0,0
COC(=O)c1cnc(Oc2ccc(NC(=O)NC(=O)c3c(OC)cccc3OC)cc2)cc1C(F)(F)F,0,-,0,74.5,0,0
CC(C)(C)c1ccc(C(O)CCCN2CCC(C(O)(c3ccccc3)c3ccccc3)CC2)cc1 (stereo not given),0,0,0,111,0,0
CC1=CC(C)(C)Nc2ccc(OC(=O)c3cccnc3)cc21,0,0,0,0,40.7,90.5
Cc1ccc(S(=O)(=O)N2CCN(C)CC2)c2nsnc12,0,-,0,0,-,-
COCCn1c(C)cc(C2=NNC(=Nc3ccc(Cl)cc3Cl)SC2)c1C,0,0,0,0,0,0
OCC1OC(n2nc3ccccc3n2)C(O)C(O)C1O (stereo not given),0,0,0,0,0,28
O=S(=O)(NCc1ccncc1)c1ccc(S(=O)(=O)NCC2CCCO2)cc1 (stereo not given),0,0,0,0,25.2,28.2
Cc1csc(C(C)NC(=O)c2ccc(OC3CCN(CCc4ccccc4)CC3)cc2)n1 (stereo not given),0,-,0,0,-,-
Cc1cc(C)n(-c2nc(NCCN(C)C)c3c4c(sc3n2)CCCC4)n1,0,-,0,116,0,0
CCn1c(C2CCN(Cc3ccccc3)CC2)n[nH]c1=S,0,0,0,0,0,0
COc1ccccc1-n1cc([C@@H]2C[C@H]3CN(c4ccccc4)C(=O)[C@]34CCCN24)cn1,0,94.8,0,0,0,0
CCC(C)NCC(=O)Nc1cc(S(=O)(=O)N(CC)c2ccccc2)ccc1Cl (stereo not given),0,0,0,0,0,46.0
c1ccc2[nH]c(-c3cscn3)nc2c1,0,0,0,0,0,0
CN=c1scc(-c2ccccc2F)n1/N=C(\C)c1cccnc1,0,0,0,0,0,38.3
COc1ccc(-c2nn(-c3ccccc3)cc2/C=N/N=C(N)N)cc1OC,0,0,0,0,0,0
CCn1c(SCC(=O)NC2(C#N)CCCCC2)nc2ccccc2c1=O,-,-,-,0,-,-
CC(=O)NC(c1ccco1)c1ccc2cccnc2c1O (stereo not given),0,54.6,0,77.2,0,0
O=C(N/N=C/c1ccc([N+](=O)[O-])s1)c1cccc(Br)c1,0,0,0,67,0,0
O=C(Oc1ccc2c(c1)OCO2)c1cc2c(s1)CCC2,0,56,0,0,0,0
O=C(CNCc1ccc(F)cc1)Nc1ccc(C(=O)N2CCCCC2)cc1,0,-,0,0,-,-
COc1ccc(/C=N/Nc2nc3ccccc3[nH]2)cc1OC,0,0,0,0,0,0
Cc1ccccc1C(=O)Nc1nnc(S(=O)(=O)N2CCCCC2)s1,0,-,0,0,-,-
O=C1N/C(=C/c2ccc(N3CCOCC3)o2)C(=O)N1c1cccc(Cl)c1,0,75.7,0,0,0,0
COc1cccc(NC(=O)[C@H](NC(=O)[C@@H]2Cc3ccccc3CN2)c2ccccc2)c1,0,-,0,0,-,-
SMILES,KLF5 inhibitor,APP 5UTR inh,IEC-6 cytotox,aSyn UTR inh,Ba/F3 V617F tox,BaF3 tox
N#CC1=C(N)Oc2cc(O)ccc2C1c1cccnc1 (stereo not given),0,0,0,0,0,0
c1ccc(-c2cn(-c3ccccc3)c3[n+]2CCCS3)cc1,0,-,0,0,68,63
O=C(CCc1nnc(-c2ccc(-c3ccccc3)cc2)o1)NCCc1ccccn1,0,0,0,90,0,0
Cc1ccc(CNC(=O)Cc2ccc(-c3ccccc3)cc2)cc1,0,0,0,73.3,0,0
O=C(NN=C1CCCC1)c1n[nH]c2c1CCCC2,0,92,0,0,0,0
COc1cc(C(=O)N/N=C/c2ccc(OC(=O)N3CCOCC3)cc2)cc(OC)c1OC,0,60.8,0,0,0,0
Cc1ncc(CO)c(/C=N/NC(=S)Nc2ccc(F)cc2)c1O,0,0,0,0,0,0
Cc1ccc(OCC(O)CN2C(=O)NC(C)(C)C2=O)c(C)c1 (stereo not given),0,0,0,0,0,0
COc1ccc(-c2noc(CCCC(=O)NC3CCCC3)n2)cc1,0,-,0,62,-,-
CCOC(=O)CS(=O)(=O)c1nc(-c2ccccc2)cc(C(F)(F)F)n1,0,56.9,27.8,0,78.6,0
CC(=O)Nc1nc2ccc(S(=O)(=O)N3CCCC3)cc2s1,0,-,0,0,-,-
c1ccc(CC2CCN(c3ncnc4sccc34)CC2)cc1,0,0,0,0,37,44
Cc1noc(C)c1COc1ccc(CC(=O)NCCc2ccccn2)cc1,0,-,0,0,-,-
O=C(c1cnn2c(C(F)F)cc(-c3ccccc3)nc12)N1CCc2ccccc21,0,0,0,0,0,0

# Compound activity (PubChem)
